Out of some 330,000 compounds screened, about 1,700 (0.52%) were called active. Rule as the data show it: active = inhibition above about 50%; inactive = the rest. This excerpt belongs to a sample that is enriched for actives.
Assay: lowers stimulated NF-kB reporter luminescence – cell-based, uHTS, TCR NF-kB activation inhibitor project, primary screen (AID 435003)
Conditions: Jurkat, PMA/ionomycin-induced NF-kB luciferase reporter, at 4 µM, active compounds read high

Compound	inhibition
COc1ccc(/C(C)=N\NC(=O)c2ccc(-c3ccccc3)cc2)c(F)c1	-14.4% (inactive)
COc1ccc(Cc2nnc(N/N=C/c3ccccc3O)[nH]c2=O)cc1OC	10.5% (inactive)
O=C(COC(=O)c1ccc(F)c(S(=O)(=O)N2CCOCC2)c1)NCc1ccc2c(c1)OCO2	-6.67% (inactive)
O=C(NNC(=O)C1CCCC1)c1ccc(F)cc1	-13.7% (inactive)
Cc1ccc(OCCNC(=O)CN2C(=O)NC3(CCCC3)C2=O)cc1	7.61% (inactive)
O=C(Nc1ccc(Br)cc1)c1cccc(NC(=O)C2C3CC4OC(=O)C2C4C3)c1 (centres undefined)	-6.94% (inactive)
C=CCOc1cccc(C2NC(=O)c3ccccc3O2)c1 (centres undefined)	3.44% (inactive)
O=C(CCC1CCN(C(=O)c2cccc(Cl)c2F)CC1)Nc1ccccc1	2.28% (inactive)
O=S(=O)(c1ccc(Sc2nnc3ccccn23)nc1)N1CCOCC1	-12% (inactive)
O=C(CSc1nnc(Nc2ccccc2F)s1)NC1CCCC1	-19.9% (inactive)
CCOC(=O)c1ccc(NC(=O)Cc2cccs2)cc1	-42.6% (inactive)
CCOc1[nH]n(-c2ccc(Cl)cc2)c(=O)c1C=Nc1ccc(O)cc1	56.7% (active)
COc1ccc(Br)cc1S(=O)(=O)N1CCN=C1C	-11.9% (inactive)
CCC/C=C(\CCC)C(NC(=O)Cc1ccccc1)c1ccc(C(=O)OC)cc1 (centres undefined)	25.8% (inactive)
C#CCSc1nnc(-c2sc3ccccc3c2Cl)o1	-65.2% (inactive)
COc1ccc(C2=Nn3c(nnc3-c3ccccc3OC)SC2)cc1OC1CCCC1	57.3% (active)
CC[n+]1c(C)n(-c2ccccc2)c2ccc(NC(C)=O)cc21	35.7% (inactive)
COCc1c(C(=O)N/N=C(\C)c2ccncc2)nnn1-c1nonc1N	-38.2% (inactive)
COc1ccc(C(C)=O)cc1CSc1nc2nc(C)cc(C)n2n1	5.26% (inactive)
Cc1nc2ccccc2nc1N/N=C/c1ccc(O)cc1O	20.4% (inactive)
CCCCCCCCn1c2c(c(=N)c3c1CCC3)CCCC2	89.5% (active)
N#Cc1ccc(-c2ccc(Cl)cc2)nc1Oc1ccc(F)cc1	-19.4% (inactive)

Compound	inhibition
Cc1cc(=O)oc2cc(OCC3CC(c4ccccc4Cl)=NO3)ccc12 (centres undefined)	80.2% (active)
CN=c1scc(-c2cc(OC)ccc2OC)n1/N=C/c1c(C)[nH]c2ccccc12	-10.3% (inactive)
Cc1ccc(F)cc1S(=O)(=O)Nc1cccc(C(=O)N2CCCC(C(N)=O)C2)c1 (centres undefined)	12.4% (inactive)
COCc1cc(C)nc(Nc2cc(C)ccc2C)c1C#N	6.05% (inactive)
Nc1c(C(=O)Nc2ccc3c(c2)OCCO3)nnn1Cc1ccccc1	-98.1% (inactive)
COc1ccccc1NS(=O)(=O)c1ccc(C(=O)N2CCN(c3ccccc3O)CC2)cc1	-3.42% (inactive)
O=S(=O)(NCCc1ccc(F)cc1)c1cccc2cccnc12	2.69% (inactive)
CCCNC(=O)c1cnc(-c2ccccc2)nc1-c1ccccc1	17.2% (inactive)
COc1ccc2[nH]c3nc(SCC(=O)NC4CC4)nnc3c2c1	-17.7% (inactive)
COc1cccc(-n2c(=S)[nH]c3c(oc4ccccc43)c2=O)c1	-22.5% (inactive)
O=C(NCCOc1ccccc1Cl)C(=O)Nc1ccccc1	-8.66% (inactive)
Cc1ccc2c(=O)oc(N(C)C)nc2c1	1.31% (inactive)
CCN(CC)CCNC(=O)c1ccc(NC(=O)c2cc(-c3ccncc3)nc3ccccc23)cc1	-38.2% (inactive)
COc1ccc(/C=N/NC(=O)C(C)N(c2ccc(OC)cc2)S(C)(=O)=O)cc1 (centres undefined)	13.9% (inactive)
C/C=C(\C)C(=O)N1CC2(CC(c3cccc(NC(=O)CCCCC)c3)=NO2)C[C@@H]1C(N)=O (some centres undefined)	2.26% (inactive)
O=C(N/N=C/c1ccc(O)c(O)c1)C1c2ccccc2Oc2ccccc21	2.58% (inactive)
O=C(c1ccc(OC2CCN(C(=O)c3cccnc3)CC2)cc1)N1CCCCCC1	-2.83% (inactive)
Cc1cc(C(=O)OCC(=O)NCc2ccco2)c(C)n1-c1ccccc1	54.7% (active)
O=C(NC(=O)c1ccc(Cl)c(Cl)c1)OC1CCS(=O)(=O)C1 (centres undefined)	2.78% (inactive)
Cc1nnc(N/N=C/c2ccccn2)[nH]c1=O	58.1% (active)
Cc1cc(Cl)ccc1NC(=S)N1CCC(C(N)=O)(N2CCCCC2)CC1	5.02% (inactive)
CC[n+]1cc(C)ccc1/C=C/c1ccc(N(C)C)cc1	84.4% (active)
